D1 ag – Allosteric Agonists of the Human D1 Dopamine Receptor: qHTS. D(1A) dopamine receptor (Homo sapiens), P21728. 1% of 360,000 active. activation, % at 2 µM. HEK293 T-REx D1 cells, calcium flux, agonist mode; in the data active means activation above about 30%; further: 0% is about no effect
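Tetracycline-induced HEK293 TREx D1 cells, force-coupled to calcium signalling, were dye-loaded with a no-wash calcium kit. Compound was pin-added after a 10 s baseline. Fluorescence was read kinetically at 1 cycle/s for 180 s, with calcium rises flagged as agonism.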
D3 antag – qHTS of D3 Dopamine Receptor Antagonist: qHTS; D(3) dopamine receptor (Homo sapiens), P35462; 2.5% of 360,000 active; max response, negative = inhibition, %; D3R cells, DiscoveRx beta-arrestin luminescence, antagonist mode; active compounds read low; in the data active means max response below about -50%; inconclusive means no clear call, values can overlap the other calls; further: on the % scale 0 is the no-effect control and ±100 the full control effect
Target sequence (P35462 whole entry, looked up): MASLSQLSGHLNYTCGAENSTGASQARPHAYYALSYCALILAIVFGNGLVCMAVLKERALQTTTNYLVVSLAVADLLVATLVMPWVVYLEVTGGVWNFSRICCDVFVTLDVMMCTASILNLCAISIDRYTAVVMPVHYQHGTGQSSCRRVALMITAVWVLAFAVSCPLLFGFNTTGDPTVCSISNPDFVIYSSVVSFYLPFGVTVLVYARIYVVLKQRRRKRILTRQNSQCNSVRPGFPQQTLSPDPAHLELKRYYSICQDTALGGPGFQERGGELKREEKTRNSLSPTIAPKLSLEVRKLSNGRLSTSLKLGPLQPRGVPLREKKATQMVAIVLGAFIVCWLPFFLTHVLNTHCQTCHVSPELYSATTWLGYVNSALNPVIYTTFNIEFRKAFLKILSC
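Cells expressing the human receptor were seeded at 1500 cells/well, incubated overnight at 37 degrees C in 5% CO2, then exposed to library compounds with dopamine controls for 90 minutes at 37 degrees C before luminescent detection.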
D1 potentiator – Potentiators of Human D1 Dopamine Receptor: qHTS. D(1A) dopamine receptor (Homo sapiens), P21728. HEK293 TREx D1 cells, calcium flux, dopamine EC20 potentiation. potentiation, % at 10 µM. 0.036% of 360,000 active. AID 504651, 2011; in the data active means potentiation above about 30%; further: 0% is about no effect
D1 antagonist – Antagonist of Human D 1 Dopamine Receptor: qHTS | D(1A) dopamine receptor (Homo sapiens), P21728 | HEK293 TREx D1 cells, calcium flux, dopamine EC80; active compounds read low | activity change, negative = inhibition, % at 10 µM | 3.2% of 360,000 active | AID 504652, 2011; in the data active means activity change below about -30%; further: on the % scale 0 is the no-effect control and ±100 the full control effect
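Kinetic fluorescence of a calcium dye serves as the read-out. D1-expressing Hek293 Trex cells, induced overnight at 30 C, are exposed to compound for 180 s before an EC80 dopamine addition, then read 180 s further.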
DRD3 agonist – qHTS of D3 Dopamine Receptor Agonist: qHTS; D3R DiscoveRx beta-arrestin cells, luminescence, 90 min; max activation, %; 0.58% of 410,000 active; AID 652048, 2013; in the data active means max activation above about 30%; further: 0% is about no effect
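Agonist-mode cell screen: cells plated at 1500/well and incubated overnight at 37 °C, then exposed to library compounds for 90 min at 37 °C. Detection reagent was added for 30–60 min at room temperature, and luminescence was read.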
* marks the source's active call; other numbers are inactive results. An excerpt weighted towards active compounds, which were near 6.1% of everything screened.

Results for Cc1nnc(NC(=O)CSc2ncnc3c2cnn3-c2ccccc2C)s1 ?
D1 ag: 2.7; D3 antag: -62.7*; D1 potentiator: -3.5; D1 antagonist: -5.1; DRD3 agonist: 6.5

Results for COc1ccc(/C=C/CN2CCC(n3nccc3NC(=O)C3CC3)CC2)cc1 ?
D1 ag: 6.2; D3 antag: -6.0; D1 potentiator: 2.6; D1 antagonist: 1.2; DRD3 agonist: 1.4

How did Cc1nn(-c2ccccc2)c2c1cc1c(=O)[nH]c(=O)nc-1n2-c1cccc(Cl)c1 do in these assays?
D1 ag: 0.5; D1 potentiator: -0.4; D1 antagonist: -4.1; DRD3 agonist: 6.4

How did COc1ccc(S(=O)(=O)N2CCOCC2)cc1NC(=O)COC(=O)C1CC1C (centres undefined) do in these assays?
D1 ag: 0.1; D3 antag: 3.3; D1 potentiator: 1.7; D1 antagonist: -6.6; DRD3 agonist: 4.7

How did O=C(Cn1c(=O)n(Cc2ccc3c(c2)OCO3)c(=O)c2oc3ccccc3c21)Nc1ccccc1 do in these assays?
D1 ag: 3.2; D1 potentiator: 1.7; D1 antagonist: 3.5; DRD3 agonist: 6.2

Results for CC(C)C[C@H]1CN=C(Nc2ccccc2)N1CC1CCCCCC1 ?
D1 ag: 29.4; D3 antag: 5.8; D1 potentiator: -4.0; D1 antagonist: -31.0*; DRD3 agonist: -18.2

Results for CCOc1ccc(S(=O)(=O)O)c2cccnc12 ?
DRD3 agonist: 4.8

Results for O=[N+]([O-])c1ccc(N2CCN(CC3CCCCC3)CC2)cc1 ?
D1 ag: 2.0; D3 antag: -58.0*; D1 potentiator: -4.8; D1 antagonist: -25.3; DRD3 agonist: -5.3

Results for CC(C)CN(C(=O)CN1CCN(S(=O)(=O)c2ccc3ccccc3c2)CC1)c1c(N)n(CC(C)C)c(=O)[nH]c1=O ?
D1 ag: 0.3; D3 antag: 8.1; D1 potentiator: -4.7; D1 antagonist: -88.4*; DRD3 agonist: -1.0

Results for CCCCc1cn([C@@H](CCCCNC(=O)OC(C)(C)C)C(=O)N2CCN(C(=O)OC(C)(C)C)CC2)nn1 ?
D1 ag: 0.2; D3 antag: 4.5; D1 potentiator: -5.2; D1 antagonist: -5.8; DRD3 agonist: 2.1

What do the screens show for `COc1cc(C(=O)NC(c2ccc(Cl)cc2)c2cc(Cl)c3cccnc3c2O)cc(OC)c1OC` (centres undefined)?
D1 ag: 5.5; D1 potentiator: 1.3; D1 antagonist: 4.9; DRD3 agonist: 4.4

How did Cc1ccccc1Nc1nc(N)nc(CN2CCN(Cc3ccc4c(c3)OCO4)CC2)n1 do in these assays?
D1 ag: -0.6; D3 antag: -4.6; D1 potentiator: -5.8; D1 antagonist: -0.9; DRD3 agonist: -8.1

How did COc1ccc(/C=C/c2nc(C#N)c(NCCN(C)C)o2)cc1OC do in these assays?
D1 ag: -3.1; D3 antag: -8.4; D1 potentiator: -3.0; D1 antagonist: -30.4*; DRD3 agonist: 0.5

What do the screens show for `O=c1[nH]c(SCc2ccccc2)nc2c1CCCC2`?
D1 ag: 7.6; D1 potentiator: -2.7; D1 antagonist: -40.8*; DRD3 agonist: 9.6

How did COc1ccc(OC)c(/C(O)=C/C(=O)C(=O)Nc2cc(C)ccc2OC)c1 do in these assays?
D1 ag: 3.1; D3 antag: -56.6*; D1 potentiator: -0.1; D1 antagonist: 1.8; DRD3 agonist: -4.5

Results for O=C(NCC1CCCO1)c1ccc(S(=O)(=O)Nc2ccccc2F)cc1 (centres undefined) ?
D1 ag: 3.3; D3 antag: 9.4; D1 potentiator: -3.8; D1 antagonist: -37.6*; DRD3 agonist: 11.4

How did COc1ccc(Cn2c(SCc3cc(C)ccc3C)nc3cc(OC)c(OC)cc3c2=N)cc1 do in these assays?
D1 ag: 9.7; D3 antag: 0.0; D1 potentiator: 0.7; D1 antagonist: 41.0; DRD3 agonist: 43.7*

What do the screens show for `Fc1ccccc1C1c2[nH]c3ccccc3c2CCN1Cc1ccoc1` (centres undefined)?
D1 ag: 2.3; D3 antag: 1.4; D1 potentiator: -1.1; D1 antagonist: -27.5; DRD3 agonist: 0.1

How did Cc1ccc2c(c1)sc1nc(=O)n(-c3ccc(Cl)cc3)c(=O)n12 do in these assays?
D1 ag: 2.0; D3 antag: inconclusive; D1 potentiator: -0.3; D1 antagonist: -1.4; DRD3 agonist: 0.1

What do the screens show for `COc1ccc(Br)cc1CNC(=O)C1CCN(S(=O)(=O)N2CCCCC2)CC1`?
D1 ag: -1.3; D3 antag: -24.7; D1 potentiator: -2.0; D1 antagonist: -29.9; DRD3 agonist: -1.3

Results for O=C(CSc1nc(NS(=O)(=O)c2ccccc2)cc(=O)[nH]1)Nc1cccc(C(F)(F)F)c1 ?
D1 ag: 3.1; D3 antag: -10.6; D1 potentiator: -2.3; D1 antagonist: -2.5; DRD3 agonist: -0.6

Results for COc1ccc(-c2csc(NCCc3nc4cc(Cl)c(Cl)cc4n3CCCO)n2)cc1 ?
D3 antag: 51.4; DRD3 agonist: -0.6

What do the screens show for `CCc1ccc(Nc2cc(C(=O)NCCCN3CCOCC3)c3ccccc3n2)cc1`?
D1 ag: 50.7*; D3 antag: 1.2; D1 potentiator: -6.5; D1 antagonist: -26.2; DRD3 agonist: -7.4

What do the screens show for `CCCNC(=O)c1cc2n(n1)CCCN(Cc1ccc(F)cc1)C2=O`?
D1 ag: -0.2; D1 potentiator: -3.2; D1 antagonist: 13.7; DRD3 agonist: 1.5

Results for COC(=O)c1cc(COc2ccc3oc(C)c(C(=O)OC)c3c2)c(C)o1 ?
D1 ag: 7.8; D3 antag: 52.4; D1 potentiator: -4.5; D1 antagonist: 3.1; DRD3 agonist: 76.0*

What do the screens show for `Cc1sc2ncn(CC(=O)NCCCN3CC(C)CC(C)C3)c(=O)c2c1S(=O)(=O)N1CC(C)CC(C)C1` (centres undefined)?
D1 ag: 2.2; D3 antag: -90.4*; D1 potentiator: 9.1; D1 antagonist: 0.0; DRD3 agonist: -28.4

Results for CCOC(=O)C1(CCOc2ccccc2)CCN(Cc2ccccc2O)CC1 ?
D3 antag: 0.4; DRD3 agonist: -13.9

Results for COc1ccc(-n2c(SCC(=O)Nc3ccc(Cl)cc3)nc(O)c(Cc3ccccc3)c2=O)cc1 ?
D1 ag: 8.0; D3 antag: 5.6; D1 potentiator: -0.5; D1 antagonist: -3.3; DRD3 agonist: 1.6

Results for COc1ccc(F)cc1C(=O)C1CCCN(Cc2ccc3c(c2)OCCO3)C1 (centres undefined) ?
D1 ag: 0.0; D3 antag: -105.3*; D1 potentiator: 3.9; D1 antagonist: -1.6; DRD3 agonist: -3.5

Results for O=C(c1cccn1-c1nnc(N2CCCCC2)s1)N1CCN(c2ccc(Cl)cc2)CC1 ?
D1 ag: 0.8; D1 potentiator: -1.9; D1 antagonist: -10.9; DRD3 agonist: -2.2

What do the screens show for `CC(=O)c1c(C)[nH]c(C(=O)NC(C)c2ccccc2)c1C` (centres undefined)?
D1 ag: 3.2; D3 antag: 5.5; D1 potentiator: -6.5; D1 antagonist: -32.9*; DRD3 agonist: -3.0

What do the screens show for `COc1ccc(-n2c(=O)c3c4c(sc3n(Cc3ccc(C(C)(C)C)cc3)c2=O)CCC4)c(OC)c1`?
D1 ag: 2.7; D1 potentiator: 1.6; D1 antagonist: -0.1; DRD3 agonist: 2.5
